# Assay results as given in PubChem BioAssay (NCI).
# Values joined by “and” are separate entries in the source; they are usually repeats but may differ in a detail not shown here. Identical values can stand only once. About 83,000 compounds went through this panel and 20% of them were active in at least one assay; those are over-represented in the sample as a whole.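 The test compound was applied at a single concentration to cells in 96-well plates for 48 hours, and percent growth was recorded.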 Active and inactive are the calls of the source. Where a SMILES comes first, the peptide text is derived from it. [ ]: non-standard residue; d: D form. ξ: configuration not given here. ξV = CC(C)C(N)C(=O)O
# System: M14 melanoma
# Assay: NCI-60 one-dose screen, 48 h (100 = growth as untreated, 0 = no growth, -100 = all killed)
# Conditions: 0.0025 µM
# Description: Growth inhibition of the M14 human tumor cell line is measured as a screen for anti-cancer activity. Cells are grown in 96 well plates and exposed to the test compound for 48 hours. Compounds are tested at a single concentration, which is 10^-5 M for most compounds. The reported endpoint is percent growth (GI% or GIPRCNT), where numbers from 0 - 100% represent growth inhibition, and numbers from -100% - 0 represent cell death. For example, a value of 40 represents 60% growth inhibition. A value of 0 means no net growth occurred over the course of the experiment. A value of -40 indicates 40% of cells at the beginning of the experiment died by the end of the experiment. A value of -100 means all cells are dead at the end of the experiment.
# NCI-60 Human Tumor Cell Lines Screen was performed using the standard one-dose NCI protocol, which is described in more detail at https://dtp.cancer.gov/discovery_development/nci-60/default.htm.
# Compounds with GIPRCNT values below 10 were considered active. Activity score was based on GIPRCNT using the following formula: […]
# Score is 0 for GIPRCNT values of 100 or above, 50 for GIPRCNT values of 0, and 100 for GIPRCNT values of -100.
row,Compound,growth
1,COc1cccc2c1C(=O)c1c(O)c3c(c(O)c1C2=O)C[C@@](O)(C(=O)CO)C[C@@H]3OC1CC(N)C(O)C(C)O1 (stereo not given in full),90.9% (inactive)

# Same assay, conditions: 1 µM
row,Compound,growth
1,COc1cccc2c1C(=O)c1c(O)c3c(c(O)c1C2=O)C[C@@](O)(C(=O)CO)C[C@@H]3OC1CC(N)C(O)C(C)O1 (stereo not given in full),16.6% (inactive)

# Same assay, conditions: 2.5 µM
row,Compound,growth
1,COc1cccc2c1C(=O)c1c(O)c3c(c(O)c1C2=O)C[C@@](O)(C(=O)CO)C[C@@H]3OC1CC(N)C(O)C(C)O1 (stereo not given in full),50.9% (inactive)

# Same assay, conditions: 10 µM
row,Compound,growth
1,N=S(c1ccccc1[N+](=O)[O-])c1ccccc1[N+](=O)[O-],60.2% (inactive)
2,CCN1/C(=C/C=C/C=C/c2sc3ccccc3[n+]2CC)Sc2ccccc21,-81.7% (active)
3,CCCC1CCC(=C2C(=O)CCC2=O)O1 (stereo not given),100% (inactive) and 74.4% (inactive)
4,COc1c(O)cc2oc3cc(O)c(CC=C(C)C)c(O)c3c(=O)c2c1CC=C(C)C,54.4% (inactive)
5,CCCCCC(C)c1ccc(O)c(C)c1 (stereo not given),97.7% (inactive)
6,CC[N+](CC)=c1ccc2nc3c(cc(N)c4ccccc43)oc-2c1,-56.9% (active)
7,O=C(/C=C/c1ccccn1)c1ccccc1,42.1% (inactive)
8,COC(=O)C1=COC(C)C2C[n+]3ccc4c([nH]c5ccccc54)c3CC12 (stereo not given),107% (inactive) and 94% (inactive)
9,CC(=O)Nc1cc(C)ccc1C,101% (inactive)
10,Cc1cc(NS(=O)(=O)c2ccc(N=Nc3cc(N=Nc4ccc(S(=O)(=O)Nc5cc(C)nc(C)n5)cc4)c4c(NC(=O)C(Cl)Cl)cccc4c3OC(=O)C(Cl)Cl)cc2)nc(C)n1 (tested in a mixture with another compound),113% (inactive) and 111% (inactive)
11,O=C(O)COc1ccc(OCC(=O)O)cc1,20.7% (inactive)
12,Clc1cc(Cl)c(Cl)nn1,93% (inactive)
13,O=C(Nc1ccc(C(=O)O)c(O)c1)c1ccccc1,106% (inactive) and 99.6% (inactive)
14,O=C1C=C(O)c2ccccc2C1=O.[Ag],91.3% (inactive)
15,NC(=O)SCC(=O)NNc1ccccc1,102% (inactive)
16,CCCCCCCCCCCC[N+](C)(C)Cc1ccccc1,7.19% (active)
17,CO[C@H](C(=O)[C@@H](O)[C@@H](C)O)[C@@H]1Cc2cc3cc(OC4CC(OC5CC(O)C(O)C(C)O5)C(O)C(C)O4)c(C)c(O)c3c(O)c2C(=O)[C@H]1OC1CC(OC2CC(OC3CC(C)(O)C(O)C(C)O3)C(O)C(C)O2)C(O)C(C)O1 (stereo not given in full),-71.5% (active)
18,CN(C)C(=S)SC(=S)N(C)C,90.5% (inactive) and 93% (inactive)

row,Compound,growth
1,COc1ccc(CC(=O)c2ccc(O)cc2O)cc1,103% (inactive)
2,O=c1ccn(C2CC(O)C(COC(c3ccccc3)(c3ccccc3)c3ccccc3)O2)c(=O)[nH]1 (stereo not given),81.4% (inactive)
3,Nc1c2ccccc2nc2ccccc12,7.24% (active) and 34.6% (inactive) and 42.3% (inactive)
4,Nc1ccc2cc3ccc(N)cc3nc2c1,107% (inactive) and 12.6% (inactive)
5,NNc1c2ccccc2nc2ccccc12,66.4% (inactive)
6,CC(C)C(NC(=O)CN)C(=O)O (stereo not given) (H-Gly-[ξV]-OH),105% (inactive) and 108% (inactive)
7,CCCCCCCCCCCCSC(=NC)NC,-19.2% (active) and 60.6% (inactive)
8,OC(CN1CCCC2CCCCC21)c1cc2ccccc2c2ccccc12 (stereo not given),-69.8% (active)
9,CC(C)(C)CC(C)(C)c1ccc(OCCO)cc1,112% (inactive)
10,COC(=O)C1C(O)C(C)C(O)C(C)C=C(C)C2=C3C(=C(C)C(=O)c4c(O)c(c(C)c(OC(C)=O)c43)NC(=O)C(C)=C/C=C\C(C)C(O)C(C)C1O)OCO2 (stereo not given),108% (inactive)
11,OCC1OC(n2cnc3c(=S)nc[nH]c32)C(O)C1O (stereo not given),126% (inactive) and 32.4% (inactive)
12,Nc1nc(=S)c2ncn(C3OC(CO)C(O)C3O)c2[nH]1 (stereo not given),109% (inactive) and 15.5% (inactive)
13,Cc1nc(N=C(N)N)nc2ccc3ccccc3c12,4.95% (active)
14,CCO/C=C1\SC(=S)N(c2cccc(O)c2)C1=O,105% (inactive)
15,CCN(CC)c1ccc(NC(C(=O)c2ccccc2)c2ccccc2)cc1 (stereo not given),22.8% (inactive)
16,O=C1C=CC(=CC=C2C=CN(CCCCCCCCCCCO)C=C2)C=C1,45.4% (inactive)
17,O=[N+]([O-])C1=C(c2ccccc2)SC=C(c2ccccc2)S1,65.2% (inactive)
18,Oc1ccc(N=Nc2ccccn2)c(O)c1,-6.58% (active)

# Same assay, conditions: 100 µM
row,Compound,growth
1,O=c1ccn(C2CC(O)C(COC(c3ccccc3)(c3ccccc3)c3ccccc3)O2)c(=O)[nH]1 (stereo not given),52.5% (inactive)
